Records with an inconclusive call do not appear. Unmarked numbers belong to inactive results. Activity calls are given as the source filed them. Calls come from the whole dose curve.
Test: p53 small molecule agonists, cell-based qHTS assay: qHTS cell viability counter screen (AID 1963581); note: nearly all actives have a fitted effect of over 45% in size
Conditions: p53RE-bla HCT-116 viability, ATP luminescence, 16 h; series mostly up to 66 µM; activity change, negative = cytotoxicity: at the top concentration
Source text: National Center for Advancing Translational Sciences [NCATS]
Division of Preclinical Innovation [DPI]
U.S. Environmental Protection Agency [EPA]
National Institutes of Environmental Health Sciences [NIEHS]
National Toxicology Program [NTP]
U.S. Food and Drug Administration [FDA]
p53, a tumor suppressor protein, is activated following cellular insult, including DNA damage and other cellular stresses. The activation of p53 regulates cell fate by inducing DNA repair, cell cycle arrest, apoptosis, or cellular senescence. The activation of p53, therefore, is a good indicator of DNA damage and other cellular stresses. The CellSensor p53RE-bla HCT-116 cell line (Invitrogen) contains a stably integrated beta-lactamase reporter gene under control of the p53 response elements. The activation of the reporter gene under culture conditions can be detected by fluorescence intensity. This cell line was used to screen the Tox21 compound library in a 1536-well plate format and to identify agonists that activate the p53 signaling pathway. The cytotoxicity of the Tox21 compound library against the p53 RE-bla HCT-116 cell line was tested in parallel by measuring the intra cellular ATP content in the same wells.
Tox21 Assay Protocol Summary:
The p53RE-bla cells were dispensed at 4,000 cells/5 ul/well in 1536-well black wall/clear bottom plates using a Multidrop dispenser. After the assay plates were incubated at a 37 C/5% CO2 incubator for 5 hours, 23 nL of compounds dissolved in DMSO, positive controls or DMSO only was transferred to the assay plate by a pin tool. The plates were incubated at 37 C for 16 hours. After 1 uL of LiveBLAzerTM B/G FRET substrate was added using a Flying Reagent Dispenser, the plates were incubated at room temperature for 2 hours, and fluorescence intensity was measured by an Envision plate reader. For cell viability readout that measures cytotoxicity, 4 ul/well of CellTiter-Glo reagent was added into the assay plates using a Flying Reagent Dispenser. After 30 min incubation at room temperature, the luminescence intensity in the plates was measured using a ViewLux plate reader.
% is set by controls: 0 for no effect and ±100 for the full control effect; potency is the fitted concentration of half-maximal effect.

**Q.** For CCCCCCCCCCCCCCN(CCO)CCO, which “activity change, negative = cytotoxicity” value is on record?
**A.** Its value is 11.7%.

**Q.** With CCN1CCCC1CN (stereo not given) as the compound, how does the “activity change, negative = cytotoxicity” value read?
**A.** Its value is 0.126% [at 30.3 µM].

**Q.** With C[C@@H]1O[C@@H](O[C@@H]2[C@@H](O)[C@H](OCCc3ccc(O)c(O)c3)O[C@H](CO[C@@H]3O[C@H](CO)[C@@H](O)[C@H](O)[C@H]3O)[C@H]2OC(=O)/C=C/c2ccc(O)c(O)c2)[C@H](O)[C@H](O)[C@H]1O as the compound, how does the “activity change, negative = cytotoxicity” value read?
**A.** Its value is 0.764%.

**Q.** For CC(C)C/C=C(\C=O)c1ccccc1, which “activity change, negative = cytotoxicity” value is on record?
**A.** The value was -11.5%.

**Q.** With CCCCCCCCCCCCS(=O)(=O)Cl as the compound, how does the activity change, negative = cytotoxicity read?
**A.** The activity change, negative = cytotoxicity was -1.69% [at 13.5 µM].

**Q.** For C=CC(=O)OCC(CO)(COCC(COC(=O)C=C)(COC(=O)C=C)COC(=O)C=C)COC(=O)C=C, which Potency is on record?
**A.** The Potency was 14.3 µM (active).

**Q.** For Nc1ncnc2c1ncn2[C@H]1CC[C@@H](CO)O1, which “activity change, negative = cytotoxicity” value is on record?
**A.** Its value is 6.54%.

**Q.** With CCN(O)CC as the compound, how does the “activity change, negative = cytotoxicity” value read?
**A.** The value was -0.652%.

**Q.** Which activity change, negative = cytotoxicity does the source give for O=c1[nH]c(=O)c2[nH]c(=O)[nH]c2[nH]1 here?
**A.** Its activity change, negative = cytotoxicity is -12.2% [at 5.99 µM].

**Q.** Which “activity change, negative = cytotoxicity” value does the source give for CCCCN(C)C here?
**A.** The value was 18.9%.

**Q.** With C[C@H]1NCc2cc(-c3ccc4c(=O)c(C(=O)O)cn(C5CC5)c4c3OC(F)F)ccc21 as the compound, how does the activity change, negative = cytotoxicity read?
**A.** Its activity change, negative = cytotoxicity is -9.15% [at 13.5 µM].

**Q.** With O=C(O)C(Cc1cc(I)c(O)c(I)c1)c1ccccc1 (stereo not given) as the compound, how does the “activity change, negative = cytotoxicity” value read?
**A.** The value was -4.87% [at 30.3 µM].

**Q.** Which “activity change, negative = cytotoxicity” value does the source give for CCCCCCCCC(C)=O here?
**A.** Its value is 17.2%.

**Q.** With [Cl][Pt-2]([Cl])([Cl])[Cl] as the compound, how does the “activity change, negative = cytotoxicity” value read?
**A.** The value was 29.4%.

**Q.** For CCOC(=O)c1ccccc1, which “activity change, negative = cytotoxicity” value is on record?
**A.** The value was 5.27%.

**Q.** Which “activity change, negative = cytotoxicity” value does the source give for CCCCOC(=O)[C@@H](C)Oc1ccc(Oc2ccc(C(F)(F)F)cn2)cc1 here?
**A.** Its value is -8.55%.

**Q.** With CC/C(=C\C(=N/O)C(N)=O)C(C)[N+](=O)[O-] (stereo not given) as the compound, how does the “activity change, negative = cytotoxicity” value read?
**A.** The value was -20.5%.

**Q.** For NCCCCCC(=O)O, which “activity change, negative = cytotoxicity” value is on record?
**A.** Its value is -7.44% [at 30.3 µM].

**Q.** For C[N+]1(CC2COC(c3ccccc3)(C3CCCCC3)O2)CCCCC1 (stereo not given), which “activity change, negative = cytotoxicity” value is on record?
**A.** The value was -17.9% [at 30.3 µM].

**Q.** With CCCCCCCCCCCCCC(=O)OCC(O)CO (stereo not given) as the compound, how does the “activity change, negative = cytotoxicity” value read?
**A.** Its value is -18.3%.

**Q.** Which “activity change, negative = cytotoxicity” value does the source give for Oc1ccc(Oc2ccccc2)cc1 here?
**A.** The value was 3.7%.

**Q.** With CCOC(=O)[C@H](CCc1ccccc1)N[C@H]1CS[C@H](c2cccs2)CN(CC(=O)O)C1=O as the compound, how does the “activity change, negative = cytotoxicity” value read?
**A.** Its value is 8.71% [at 30.3 µM].

**Q.** With ClC1=C(Cl)C1(Cl)Cl as the compound, how does the “activity change, negative = cytotoxicity” value read?
**A.** Its value is -1.34%.

**Q.** For CC(C)(O)C(=O)c1ccccc1, which “activity change, negative = cytotoxicity” value is on record?
**A.** The value was -5.9%.

**Q.** Which “activity change, negative = cytotoxicity” value does the source give for CC(CO)(CO)C(=O)O here?
**A.** Its value is -7.53%.

**Q.** For CCCCCCC(O)CCCCCCCCCCC(=O)OC (stereo not given), which “activity change, negative = cytotoxicity” value is on record?
**A.** Its value is -4.5%.

**Q.** Which “activity change, negative = cytotoxicity” value does the source give for COC(=O)/C=C\C(=O)O here?
**A.** The value was -1.47%.

**Q.** Which “activity change, negative = cytotoxicity” value does the source give for CCCCCCCCCCCC[N+](C)(C)CC(=O)[O-] here?
**A.** The value was 13.2%.

**Q.** Which “activity change, negative = cytotoxicity” value does the source give for CCCCCCOC(=O)CCCCC(=O)OCCCCCC here?
**A.** The value was 24.4%.

**Q.** For COC(=O)c1ccc(NC(C)=O)cc1OC, which “activity change, negative = cytotoxicity” value is on record?
**A.** The value was -4% [at 30.3 µM].

**Q.** With [O]=[Bi] as the compound, how does the activity change, negative = cytotoxicity read?
**A.** Its activity change, negative = cytotoxicity is 5.64% [at 5.99 µM].

**Q.** Which “activity change, negative = cytotoxicity” value does the source give for CCN(CC)CCOC(=O)C(Cc1cccc2ccccc12)CC1CCCO1 (stereo not given) here?
**A.** Its value is 29.7% [at 30.3 µM].

**Q.** Which “activity change, negative = cytotoxicity” value does the source give for O=C(O)c1ccc(Cl)cc1Cl here?
**A.** The value was 9.17%.

**Q.** Which “activity change, negative = cytotoxicity” value does the source give for O=C(O)c1ccncc1 here?
**A.** The value was -0.716%.

**Q.** With CC(=O)[C@H]1CC[C@H]2[C@@H]3C[C@H](C)C4=CC(=O)CC[C@]4(C)[C@H]3[C@@H](O)C[C@]12C as the compound, how does the “activity change, negative = cytotoxicity” value read?
**A.** Its value is 0.878% [at 30.3 µM].

**Q.** Which “activity change, negative = cytotoxicity” value does the source give for COc1cccc(O)c1 here?
**A.** The value was 9.38%.

**Q.** With NC1CCN(c2cccc(Cl)n2)CC1 as the compound, how does the “activity change, negative = cytotoxicity” value read?
**A.** The value was 7.52% [at 30.3 µM].

**Q.** With Nc1cccc(S(=O)(=O)c2cccc(N)c2)c1 as the compound, how does the “activity change, negative = cytotoxicity” value read?
**A.** Its value is 2.7%.

**Q.** Which “activity change, negative = cytotoxicity” value does the source give for CC(C(=O)O)c1ccc(C(=O)c2ccccc2)s1 (stereo not given) here?
**A.** The value was 5.68% [at 30.3 µM].

**Q.** For CC[N+](CC)(CC)Cc1ccccc1, which “activity change, negative = cytotoxicity” value is on record?
**A.** Its value is 4.06%.
